The target in assay [1] is MAP/microtubule affinity-regulating kinase 3 (Homo sapiens) (UniProt P27448). Conditions: at 1 µM.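 Also: reported values are averaged percent inhibition of MARK3.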
In assay [2] the target is T1, MAP/microtubule affinity-regulating kinase 4 (Homo sapiens) (UniProt Q96L34).
T1 sequence (whole entry): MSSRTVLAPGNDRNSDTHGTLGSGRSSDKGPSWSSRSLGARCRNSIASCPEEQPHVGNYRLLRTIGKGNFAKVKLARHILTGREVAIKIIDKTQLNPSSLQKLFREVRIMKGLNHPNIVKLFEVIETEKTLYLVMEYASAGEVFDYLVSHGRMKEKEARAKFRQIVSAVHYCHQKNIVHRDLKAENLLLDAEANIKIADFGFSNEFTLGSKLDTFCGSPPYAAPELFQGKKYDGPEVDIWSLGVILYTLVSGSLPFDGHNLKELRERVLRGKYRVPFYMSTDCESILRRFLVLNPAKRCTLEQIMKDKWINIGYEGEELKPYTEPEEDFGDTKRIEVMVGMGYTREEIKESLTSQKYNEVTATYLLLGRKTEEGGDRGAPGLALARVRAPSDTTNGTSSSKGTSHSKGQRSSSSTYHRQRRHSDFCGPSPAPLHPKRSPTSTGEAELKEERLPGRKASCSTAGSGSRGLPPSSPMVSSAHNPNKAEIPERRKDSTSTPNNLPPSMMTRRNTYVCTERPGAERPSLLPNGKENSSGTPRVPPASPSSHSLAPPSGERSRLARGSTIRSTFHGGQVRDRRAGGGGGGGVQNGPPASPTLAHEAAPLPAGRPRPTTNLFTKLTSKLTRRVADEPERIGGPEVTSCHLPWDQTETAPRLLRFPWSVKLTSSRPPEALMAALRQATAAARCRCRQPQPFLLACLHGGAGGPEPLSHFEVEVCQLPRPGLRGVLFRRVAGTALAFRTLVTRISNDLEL
The note with it: at 0.1 µM.

In assay [3] the target is T1, MAP/microtubule affinity-regulating kinase 4 (Homo sapiens). Conditions: at 1 µM.
The target of assay [4] is Maternal embryonic leucine zipper kinase (Homo sapiens) (UniProt Q14680). The note with it: at 0.1 µM.
Sequence of Maternal embryonic leucine zipper kinase (Homo sapiens) (Q14680 whole entry, looked up): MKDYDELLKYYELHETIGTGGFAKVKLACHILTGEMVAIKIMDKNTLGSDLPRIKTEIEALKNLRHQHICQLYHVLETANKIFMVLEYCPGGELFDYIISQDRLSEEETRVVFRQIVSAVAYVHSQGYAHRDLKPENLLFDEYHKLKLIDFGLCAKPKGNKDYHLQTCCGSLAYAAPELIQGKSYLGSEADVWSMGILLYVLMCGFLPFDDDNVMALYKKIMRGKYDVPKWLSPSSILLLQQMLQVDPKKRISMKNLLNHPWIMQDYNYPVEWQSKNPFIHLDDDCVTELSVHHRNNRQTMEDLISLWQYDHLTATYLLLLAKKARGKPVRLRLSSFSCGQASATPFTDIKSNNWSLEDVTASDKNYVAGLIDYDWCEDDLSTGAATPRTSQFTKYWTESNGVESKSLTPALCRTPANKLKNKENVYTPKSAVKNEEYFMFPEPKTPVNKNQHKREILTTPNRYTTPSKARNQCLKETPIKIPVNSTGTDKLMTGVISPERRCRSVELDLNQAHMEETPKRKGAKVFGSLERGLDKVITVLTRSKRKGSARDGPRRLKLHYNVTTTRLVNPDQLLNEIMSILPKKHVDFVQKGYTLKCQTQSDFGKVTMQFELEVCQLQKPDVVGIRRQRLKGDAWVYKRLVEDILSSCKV
The target is the same in assay [5]. Conditions: at 1 µM.
The target in assay [6] is MAP kinase-interacting serine/threonine-protein kinase 1 (Homo sapiens) (UniProt Q9BUB5). The note with it: at 0.1 µM.
Sequence of MAP kinase-interacting serine/threonine-protein kinase 1 (Homo sapiens) (Q9BUB5 whole entry, looked up): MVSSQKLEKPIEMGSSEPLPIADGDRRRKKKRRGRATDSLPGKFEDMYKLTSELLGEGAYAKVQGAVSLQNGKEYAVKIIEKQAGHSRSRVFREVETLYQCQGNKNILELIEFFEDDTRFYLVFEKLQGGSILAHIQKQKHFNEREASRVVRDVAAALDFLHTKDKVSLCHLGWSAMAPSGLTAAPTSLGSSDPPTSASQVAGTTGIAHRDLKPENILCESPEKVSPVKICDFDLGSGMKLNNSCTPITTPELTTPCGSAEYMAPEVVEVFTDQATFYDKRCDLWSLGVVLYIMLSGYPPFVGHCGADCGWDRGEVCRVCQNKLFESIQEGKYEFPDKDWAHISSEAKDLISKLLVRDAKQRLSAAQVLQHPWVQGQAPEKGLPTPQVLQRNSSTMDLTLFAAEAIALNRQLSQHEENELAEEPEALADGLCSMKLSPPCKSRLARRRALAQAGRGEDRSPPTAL
Assay [7] shares this target. Conditions: at 1 µM.
Assay [8] concerns the target MAP kinase-interacting serine/threonine-protein kinase 2 (Homo sapiens) (UniProt Q9HBH9). The note with it: at 0.1 µM.
Assay [9] has the same target. The note with it: at 1 µM.
Assay [10] deals with Serine/threonine-protein kinase MARK2 (Homo sapiens) (UniProt Q7KZI7). Conditions: at 0.1 µM.
Sequence of Serine/threonine-protein kinase MARK2 (Homo sapiens) (Q7KZI7 whole entry): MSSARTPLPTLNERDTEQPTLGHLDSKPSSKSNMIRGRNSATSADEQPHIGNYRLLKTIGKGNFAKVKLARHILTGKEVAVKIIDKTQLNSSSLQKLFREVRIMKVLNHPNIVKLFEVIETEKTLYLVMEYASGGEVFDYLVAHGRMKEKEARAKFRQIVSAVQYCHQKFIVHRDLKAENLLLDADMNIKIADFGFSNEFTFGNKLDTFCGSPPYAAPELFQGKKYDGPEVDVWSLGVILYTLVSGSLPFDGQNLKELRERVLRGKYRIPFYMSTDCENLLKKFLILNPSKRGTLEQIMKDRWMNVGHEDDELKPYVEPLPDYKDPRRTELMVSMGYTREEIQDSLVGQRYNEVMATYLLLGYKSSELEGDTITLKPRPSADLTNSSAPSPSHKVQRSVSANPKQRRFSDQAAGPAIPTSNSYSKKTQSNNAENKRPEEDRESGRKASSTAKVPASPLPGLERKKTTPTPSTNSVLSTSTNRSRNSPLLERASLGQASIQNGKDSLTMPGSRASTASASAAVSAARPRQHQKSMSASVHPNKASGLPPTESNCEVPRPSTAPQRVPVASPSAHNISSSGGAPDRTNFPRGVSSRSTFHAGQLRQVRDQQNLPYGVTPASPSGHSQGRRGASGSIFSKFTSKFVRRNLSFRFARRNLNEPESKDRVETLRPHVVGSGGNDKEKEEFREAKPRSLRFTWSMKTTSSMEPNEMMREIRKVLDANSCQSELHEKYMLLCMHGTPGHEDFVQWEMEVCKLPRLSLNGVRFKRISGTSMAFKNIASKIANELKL

Sequence of MAP kinase-interacting serine/threonine-protein kinase 2 (Homo sapiens) (Q9HBH9 whole entry, looked up): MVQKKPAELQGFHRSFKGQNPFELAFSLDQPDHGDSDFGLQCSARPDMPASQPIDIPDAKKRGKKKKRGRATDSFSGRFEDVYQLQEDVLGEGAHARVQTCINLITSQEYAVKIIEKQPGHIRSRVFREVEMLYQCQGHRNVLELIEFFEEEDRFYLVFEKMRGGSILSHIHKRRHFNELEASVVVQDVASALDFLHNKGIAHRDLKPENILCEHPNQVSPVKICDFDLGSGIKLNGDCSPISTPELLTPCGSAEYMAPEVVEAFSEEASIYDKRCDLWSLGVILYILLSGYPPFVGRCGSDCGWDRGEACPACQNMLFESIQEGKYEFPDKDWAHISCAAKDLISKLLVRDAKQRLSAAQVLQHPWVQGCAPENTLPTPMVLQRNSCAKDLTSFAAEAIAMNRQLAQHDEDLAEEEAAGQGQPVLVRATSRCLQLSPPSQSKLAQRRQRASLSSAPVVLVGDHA
Sequence of MAP/microtubule affinity-regulating kinase 3 (Homo sapiens) (P27448 whole entry, looked up): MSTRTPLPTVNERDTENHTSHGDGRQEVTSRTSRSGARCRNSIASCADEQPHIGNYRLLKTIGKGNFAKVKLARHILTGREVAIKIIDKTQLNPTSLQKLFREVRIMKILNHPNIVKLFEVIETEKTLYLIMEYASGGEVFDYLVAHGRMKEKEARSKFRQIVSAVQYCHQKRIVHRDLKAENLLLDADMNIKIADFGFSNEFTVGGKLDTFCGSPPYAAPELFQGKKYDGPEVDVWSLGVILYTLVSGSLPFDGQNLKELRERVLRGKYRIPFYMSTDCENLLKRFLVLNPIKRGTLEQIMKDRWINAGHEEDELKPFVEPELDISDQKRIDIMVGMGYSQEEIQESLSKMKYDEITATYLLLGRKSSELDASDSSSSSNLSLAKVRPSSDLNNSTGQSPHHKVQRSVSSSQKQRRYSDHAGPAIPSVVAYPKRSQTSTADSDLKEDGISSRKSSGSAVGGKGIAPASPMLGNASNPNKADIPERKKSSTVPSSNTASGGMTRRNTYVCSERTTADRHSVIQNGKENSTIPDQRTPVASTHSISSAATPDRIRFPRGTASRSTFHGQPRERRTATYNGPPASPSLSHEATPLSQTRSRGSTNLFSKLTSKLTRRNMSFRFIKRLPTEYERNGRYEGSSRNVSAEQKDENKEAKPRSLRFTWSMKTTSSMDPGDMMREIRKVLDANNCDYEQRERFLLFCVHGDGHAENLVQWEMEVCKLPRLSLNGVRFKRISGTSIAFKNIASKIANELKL

The inhibition is the relative decrease from the control value, in per cent. In the case of `Nc1ccc(C#Cc2cncnc2Nc2ccc(OCc3cccc(F)c3)c(Cl)c2)cc1`, the inhibition in assay [1] was found to be 2.52%; in assay [2], 2.36%; in assay [3], 1.95%; in assay [4] it was 2.97%; in assay [5] it was 1.48%; in [6] it was 2.04%. The inhibition in assay [7] is 10.7%; in [8], 0.63%; in [9] it was 7.26%; in assay [10], -0.22%.

Take `Cc1ccc(NC(=O)CC2CC2)cc1-c1ccc(C(=O)NCC2CC2)cc1`: the inhibition in assay [1] is 1.71%; in assay [2] it was 1%; in assay [3] it was -0.01%; in assay [4], 4.17%; in assay [5] it was 2.02%; in assay [6] it was 2.59%. Also, the inhibition in assay [7] was 7.07%; in assay [8], 1.63%; in [9], 5.54%; in assay [10], -1.05%.

As for `CCS(=O)(=O)c1ccc(OC)c(Nc2nccc(N(C)c3ccc4c(C)n[nH]c4c3)n2)c1`, the inhibition stood at 3.79% in [1]; 2.78% in assay [2]; 3.51% in assay [3]; 3.25% in assay [4]; 6.92% in [5]; 3.05% in [6]. Besides, the inhibition worked out at 3.58% in [7], 0.35% in assay [8], 3.48% in assay [9] and 0.55% in [10].

`CN(C)C(=O)O[C@H]1CN[C@H](C#Cc2cc3ncnc(Nc4ccc(OCc5cccc(F)c5)c(Cl)c4)c3s2)C1`: the inhibition worked out at 3.81% in assay [1]; 1.04% in [2]; 1.72% in [3]; 1.5% in [4]; 4.17% in [5]; 2.31% in [6]. The inhibition in [7] worked out at 6.43%; in assay [8], 1.15%; in assay [9], 6.67%; in assay [10], 0.94%.

Take `CN1CCN(C(=O)c2ccc(NC(=O)Nc3ccc(N(C)c4ccnc(Nc5ccc(CS(C)(=O)=O)cc5)n4)cc3)cc2)CC1`: the inhibition in [1] stood at 20.3%; in assay [2], 2.48%; in [3], 17.1%; in [4] it was 0.8%; in [5] it was 13.2%; in assay [6] it was 2.8%. The inhibition in assay [7] was determined as 13.1%; in assay [8] it was 5.75%; in [9], 33.8%; in [10], 0.98%.

Turning to `CCS(=O)(=O)c1ccc(OC)c(Nc2ncc(-c3cccc(OC)c3)o2)c1`, the inhibition in [1] is 2.05%; in [2], 0.15%; in [3], 1.64%; in assay [4], 2.89%; in assay [5] it was 11.4%; in [6], 4.25%. For the same compound, the inhibition in assay [7] was 17%; in [8], 1.44%; in [9], 10.6%; in [10], -0.52%.

Regarding `C[C@@H](Oc1cc(-n2cnc3ccc(OCC4CCN(C)CC4)cc32)sc1C(N)=O)c1ccccc1C(F)(F)F`, the inhibition was determined as 57.6% in [1]; 8.72% in [2]; 49.9% in assay [3]; 0.09% in [4]; 22% in assay [5]; 0.35% in assay [6]. In addition, the inhibition in [7] was determined as 1.61%; in assay [8], 1.1%; in assay [9] it was 4.25%; in [10] it was 8.53%.

`CS(=O)(=O)Nc1cccc(-c2ccc3c(NC(=O)C4CC4)n[nH]c3c2)c1`: the inhibition was determined as 6.61% in [1]; 1.87% in [2]; 3.42% in [3]; 0.93% in assay [4]; 4.3% in [5]; 2.34% in assay [6]. Besides, the inhibition is 13.5% in assay [7], 0.41% in assay [8], 3.39% in assay [9] and -1.45% in [10].

Consider `CN(C)c1cc2c(Nc3ccc4c(cnn4Cc4ccccc4)c3)ncnc2cn1`, for which the inhibition was -0.35% in assay [1]; 1.14% in assay [2]; 1.04% in assay [3]; 2.68% in [4]; 2.1% in assay [5]; 3.47% in [6]. Besides, the inhibition in assay [7] stood at 19.4%; in assay [8] it was 3.73%; in assay [9] it was 23%; in assay [10], 0.19%.

Turning to `CN(C)CCCn1c(-c2nonc2N)nc2cnccc21`, the inhibition is 3.45% in assay [1]; 2.41% in [2]; 3.46% in assay [3]; 6.89% in [4]; 20.1% in [5]; 1.87% in [6]. Besides, the inhibition in [7] is 5.5%; in assay [8], 0.54%; in assay [9] it was -0.09%; in assay [10], 1.6%.

With `NC(=O)c1sc(-n2cnc3ccccc32)cc1OCc1ccccc1Br`, the inhibition in assay [1] was found to be 5.83%; in assay [2] it was 1.43%; in [3], 5.23%; in [4] it was 4.71%; in [5] it was 10.1%; in assay [6] it was 2.14%. Further, the inhibition was 11.7% in assay [7], 0.25% in assay [8], 4.3% in assay [9] and 1.95% in assay [10].

With `N#Cc1c(NC(=O)c2ccccc2F)sc2c1CCCC2`, the inhibition in assay [1] was 3.09%; in assay [2], 1.13%; in assay [3], 3.48%; in assay [4], -3.26%; in [5] it was -2.77%; in [6], -0.78%. For the same compound, the inhibition in [7] was -0.18%; in assay [8], -0.06%; in assay [9] it was 2.26%; in assay [10], -0.36%.

Regarding `O=S(=O)(CCOCc1ccc(-c2ccc3ncnc(Nc4ccc(OCc5cccc(F)c5)c(Cl)c4)c3c2)o1)c1ccccc1`, the inhibition came out at 1.33% in [1]; 1.36% in assay [2]; 3.69% in assay [3]; 3.07% in assay [4]; 7.12% in assay [5]; 1.49% in assay [6]. Also, the inhibition in assay [7] is 4.07%; in assay [8], -0.55%; in [9], 4.88%; in [10], -0.42%.

In the case of `COc1cc2ncnc(Nc3ccc4c(cnn4Cc4ccccc4)c3)c2cc1OC`, the inhibition turned out to be 2.6% in [1]; 1.05% in [2]; 3.55% in assay [3]; 3.54% in [4]; 8.01% in assay [5]; 2.44% in [6]. Further, the inhibition was 18% in assay [7], 0.99% in [8], 17.1% in assay [9] and -0.07% in assay [10].

Regarding `Cc1ccc(Nc2ccnc(Nc3cccc(C(N)=O)c3)n2)cc1O`, the inhibition in [1] is 12.5%; in assay [2] it was 1.68%; in [3], 6.22%; in assay [4], 2.96%; in assay [5] it was 7.7%; in assay [6] it was 2.87%. Further, the inhibition worked out at 13.4% in [7], 2.08% in assay [8], 16.7% in assay [9] and 0.4% in [10].

Consider `Nc1nccc(C#Cc2cncnc2Nc2ccc(OCc3cccc(F)c3)c(Cl)c2)n1`, for which the inhibition in assay [1] stood at 11.2%; in assay [2], 3.04%; in [3] it was 7.4%; in [4] it was 2.92%; in assay [5], 5.11%; in assay [6] it was 3.59%. For the same compound, the inhibition in assay [7] came out at 14%; in [8], 2.98%; in assay [9], 8.39%; in assay [10] it was 1.67%.

For the compound `Cc1ccc(C(=O)NC2CC2)cc1-c1ccc2[nH]ncc2c1`, the inhibition in assay [1] is 5.49%; in assay [2], 1.68%; in assay [3] it was 3.83%; in assay [4] it was -4.14%; in assay [5], -5.86%; in [6], -1.37%. The inhibition in assay [7] was -1.19%; in assay [8], 0.44%; in assay [9] it was 1.35%; in assay [10] it was 2.15%.

These data come from ChEMBL document CHEMBL1961873, “Compounds: GSK PKIS; Assays: Nanosyn kinase panel” (2012).
